From PubChem BioAssay
Nrf2 inh: inhibitors of Nrf2 signaling | Potency, µM (titrated, usually from 46 µM), inactives show at the top dose activity change, negative = inhibition, usual class: inhibitors | A549 ARE-Fluc reporter, luciferase luminescence, 18-24 h | 360,000 tested, 2.1% active | AID 504444; further: on the % scale 0 is the no-effect control and ±100 the full control effect; nearly all actives have a fitted effect of over 60% in size
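A549 ARE_Fluc cells (5000/well, 5% FBS OPTI-MEM) pre-incubated 2 h, then treated with compounds 18-24 h at 37C/5% CO2 in concentration-response. CellTiter-Fluor viability read first; BugLite luciferase luminescence after 15 min at room temperature gives Nrf2 activity.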
ATXN2 expr inh: ATXN2 expression inhibition | 360,000 tested, 0.72% active | Potency, µM (top dose mostly 57 µM), for inactives: at the highest dose activity change, negative = inhibition, most hits filed as inhibitors | HEK-293 ATXN2-luciferase reporter, luminescence, 24 h | AID 1745845; further: on the % scale 0 is the no-effect control and ±100 the full control effect; nearly all actives have a fitted effect of over 55% in size
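ATXN2-luciferase reporter cells (luciferase flanked by upstream and downstream ATXN2 gene portions) were treated 24 h at 37 °C with compounds at up to 57 uM. SteadyGlo luminescence gave expression; GF-AFC fluorescence gave viability.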
A549 tox: A549 cytotoxicity, counter-screen for Nrf2 inhibitors; AID 504648; Potency, µM (highest dose often 46 µM), without a hit: top-dose activity change, negative = cytotoxicity, hits mostly inhibitors; 390,000 tested, 0.16% active; A549 ARE-Fluc cells, CellTiter-Fluor viability, 18-24 h; further: on the % scale 0 is the no-effect control and ±100 the full control effect
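A549 ARE_Fluc cells in 5% FBS OPTI-MEM were exposed to compounds in concentration-response for 18-24 h at 37 deg C. Viability was read by CellTiter-Fluor fluorescence (Ex 405/Em 525) after 30 min, before the luciferase read.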
TGFb inhibitor: blocks TGF-b signaling. 410,000 tested, 1.2% active. Potency, µM (top dose mostly 46.1 µM), inactives show top-dose activity, negative = inhibition, most hits filed as inhibitors. HepG2 CAGA-GFP TGF-b/SMAD3 reporter, GFP fluorescence, 18 h; TGF-beta stimulated, 500 pg/mL final; further: on the % scale 0 is the no-effect control and ±100 the full control effect; nearly all actives have a fitted effect of over 65% in size
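Inhibition of TGF-beta-driven CAGA-GFP reporter expression in HEPG2 cells is measured by cellular GFP fluorescence after 18 h stimulation with 500 pg/mL recombinant TGF-beta in 1% FBS medium at 37 degrees C.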
ATXN viability: cell viability loss in ATXN counter-screen; Potency, µM (highest dose often 56.7 µM), actives largely listed as cytotoxic; 400,000 tested, 0.49% active; S2 cells (HEK-293 line with an ATXN2-luciferase reporter) viability, CellTiter-Fluor protease fluorescence, 24 h; AID 651635; further: nearly all actives have a fitted effect of over 40% in size
HepG2 tox: kills HepG2 cells in TGF-b inhibitor counter-screen. Potency, µM (top dose mostly 46.1 µM), for inactives: top-dose activity change, negative = cytotoxicity, usual class: cytotoxic. 410,000 tested, 0.76% active. HepG2 CAGA-GFP viability, ATP luminescence, 18 h. AID 588856
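CellTiter-Glo luminescence gave cytotoxicity after 18 hours at 37 degrees C. The cells were HepG2 CAGA-GFP in 1% FBS DMEM, stimulated with 500 pg/mL TGF-beta after compound addition. %Activity was normalised to no-cell wells (complete cell-killing) and DMSO (no toxicity), and curves were fitted and classified.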
The depositor's hits bear a star; i = inactive; ? = inconclusive; . = not tested or not shown; ! = repeats disagree; [ ] = dose if it differs, or a comment. Rows were chosen to be rich in hits. Some 3.8% of all compounds tested hit in one or more screens of this group. The call rests on the fitted dose curve; in most records, active means well fitted curve in the direction sought with a large enough effect; inconclusive means small, poorly fitted or top-dose-only effect, or another doubt; inactive means no such curve, though single readings can be large; an effect the other way counts as inactive or inconclusive. Potency means the concentration at half of the fitted maximal effect.

SMILES | Nrf2 inh | ATXN2 expr inh | A549 tox | TGFb inhibitor | ATXN viability | HepG2 tox
CC(C)(O)/C=C/C(=O)C(C)(O)C1C(O)CC2(C)C3CC=C4C(C=C(O)C(=O)C4(C)C)C3(C)C(=O)CC12C (stereo unspecified) | 1.5µM* | ? | 2.3µM* | ? | 2.4µM* | -57%
COc1cc2c(cc1/C=C/[N+](=O)[O-])OCO2 | -20% | -8%[11.3 µM] | -13% | ? | 28µM* | -61%
COC(=O)C1=C(c2ccc(OCc3ccccc3)cc2)C[C@@H]2CC[C@H]1N2C(=O)NCc1cccc(OC)c1 | 23µM* | -25% | -12% | ? | ? | -4%
CC(=O)OC(C)(C)/C=C/C(=O)[C@](C)(O)C1[C@H](O)C[C@@]2(C)C3CC=C4C(C[C@H](O)C(=O)C4(C)C)[C@]3(C)C(=O)C[C@]12C (stereo partly specified) | ? | ? | 0.65µM* | ? | ? | -19%
CCC(=O)OC1(c2ccccc2)CCN(C)CC1 | . | -12%[116 µM] | . | . | i | .
COc1cc(CC#N)cc(OC)c1OC | . | 4% | . | . | i | .
CC(C)(C)n1nnnc1C(CCc1ccccc1)N1CCC2(CC1)C(=O)NCN2c1ccccc1 (stereo unspecified) | . | ? | . | ? | ? | -39%
c1ccc(N2CCN(c3ncnc4c3nc3n4CCCC3)CC2)cc1 | 23µM* | . | -13% | -18% | . | -3%
CN(C)c1ccc(C(=O)c2ccc(N(C)C)cc2)cc1 | ? | 27% | -26% | 3% | i | -22%
Cc1ccccc1[N+](=O)[O-] | -2% | -11% | -4% | 2% | i | -10%
CCCCCCC(C)(C)c1ccc([C@@H]2C[C@H](O)CC[C@H]2CCCO)c(O)c1 | -1% | 14µM* | -12% | 13µM* | 10µM* | 10µM*!
Cc1sc2c(c1C)C(c1ccc(C(C)(C)C)cc1)=NCC(=O)N2CC(=O)Nc1nccs1 | 12µM* | -10% | -24% | ? | i | -57%
COC(=O)C1=C(c2cccc(OCc3ccccc3)c2)C[C@@H]2CC[C@H]1N2C(=O)NCc1ccccc1OC | 21µM* | -28% | ? | ? | i | 2%
CC(C)CC(N)c1csc(NC(=O)Nc2ccccc2-c2ccccc2)n1 (stereo unspecified) | . | -27% | . | ? | 25µM* | -97%
COc1ccc(C(=O)NC(=S)N2C[C@H]3C[C@H](C2)c2cccc(=O)n2C3)cc1 | 13% | 9% | -4% | 6% | i | -2%
Cc1ccc2c(Cl)cc(Cl)c(O)c2n1 | -11% | 7.1µM*! | 1% | 13µM* | ? | -30%
COC(=O)C1=C(c2cccc(OCc3ccccc3)c2)C[C@@H]2CC[C@H]1N2C(=O)NCc1ccc(Cl)cc1 | 23µM* | -16% | -13% | -13% | i | 0%
Cc1ccc(C)c(S(=O)(=O)c2nnn3c2nc(N2CCN(C)CC2)c2sccc23)c1 | -7% | . | 2% | ? | . | -16%
C[C@H]1CCC[C@@H](O)CCC/C=C/c2cc(O)cc(O)c2C(=O)O1 | ? | 14µM* | -8% | ? | ? | -57%
COc1ccc(N2CCN(c3ncnc4c3nc3n4CCCCC3)CC2)cc1 | 16µM* | -15% | -22% | ? | i | -3%
COC(=O)C1=C(c2ccc(OCc3ccccc3)cc2)C[C@@H]2CC[C@H]1N2C(=O)NCc1ccc(OC)cc1 | . | 0% | . | -26% | i | -21%
CC(=O)O[C@H]1[C@H]2O[C@]23[C@@H]2CC[C@]4(O)C[C@@H](O)CC[C@]4(C)C2CC[C@]3(C)[C@H]1c1ccc(=O)oc1 (stereo partly specified) | 0.058µM* | 0.32µM* | ? | 3.5µM* | ? | -60%
CN(Cc1cccc(-c2ccncc2)c1)C(=O)Oc1ccccc1Cc1ccccc1 | . | ? | . | . | 18µM* | .
CN1CCC(N(C)c2ncnc3ccc(Br)cc23)CC1 | . | -22% | -6% | 10% | i | -25%
C[C@]12CC[C@H]3C(CCC4(O)CC(O)CC[C@]34C=O)C1=CC[C@H]2c1ccc(=O)oc1 (stereo partly specified) | ? | . | -25% | ? | ? | 7.1µM*
SMILES | Nrf2 inh | ATXN2 expr inh | A549 tox | TGFb inhibitor | ATXN viability | HepG2 tox
O=C1CN2CCOC2(c2ccccc2Cl)c2cc(Cl)ccc2N1 (stereo unspecified) | . | 5% | . | . | i | .
Cc1ccc(-c2nc(N(C)C3CCN(C)CC3)c3ccccc3n2)cc1 | 9% | 20µM* | 4% | ? | ? | 13µM*
COC(=O)[C@H]1[C@H]2C[C@@H]3c4[nH]c5cc(OC)ccc5c4CCN3C[C@H]2C[C@@H](OC(=O)/C=C/c2cc(OC)c(OC)c(OC)c2)[C@@H]1OC | -20% | 5% | -20% | 3% | ? | 5%
COC(=O)C1=C(c2cccc(OCc3ccccc3)c2)C[C@@H]2CC[C@H]1N2C(=O)NCc1ccccc1 | ? | ? | -8% | ? | ? | -14%
COC(=O)N1Cc2ccccc2-n2nncc2C1 | . | 2% | . | 8% | i | 5%
C[C@H]1CNC(=O)c2c(C(=O)Nc3ccc(CNC(=O)OC(C)(C)C)cc3)ncn21 | . | ? | . | -33% | ? | -9%
COC(=O)C(O)(c1ccc(NC(=S)NC(=O)c2ccccc2)cc1)C(F)(F)F (stereo unspecified) | 16µM* | 1% | -9%[1.84 µM] | -19% | i | -34%
CC(C)c1ccc(NC(=O)Nc2nc(C(N)CCc3ccccc3)cs2)cc1 (stereo unspecified) | . | 28µM* | . | ? | 28µM* | 7.9µM*
COC(=O)[C@@H](c1ccccc1)C1CCCCN1 (stereo partly specified) | 11% | 2% | -7% | -1% | i | 3%
COc1ccc(CCNC(=O)N2c3ccccc3Sc3ccccc32)cc1 | 16µM* | -24% | ? | ? | ? | -26%
C[C@]12CC[C@H]3[C@@H](CCC4=CC(=O)CC[C@@H]43)[C@@H]1CC[C@@H]2OC(=O)CCc1ccccc1 | . | -4% | . | . | i | .
COc1ccc2c3c1O[C@H]1[C@@H](O)C=C[C@H]4[C@@H](C2)NCC[C@@]341 | . | . | . | . | i | .
